Compound activity (PubChem BioAssay)
Rows were chosen to be rich in hits. Some 4% of all compounds tested hit in one or more screens of this group.
C2C12 statin = suppression of simvastatin myotoxicity; C2C12 myotubes + simvastatin, ATP luminescence, 48 h; scaled: DMSO 0, geranylgeraniol control 100; rescue of ATP level, % at 7.49 µM; 330,000 tested, 0.78% active; AID 602340;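 active = mean ATP rescue above about 67%, or every replicate alone reaching that limit, limit read from the data, passing the limit was not always enough; inconclusive = no clear call, values can overlap the other calls; inactive = mean under the limit and some replicate under it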;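 also: myotubes were challenged with 10 µM simvastatin during compound exposure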
Wnt bcat act = Wnt/beta-catenin pathway activation; 300,000 tested, 1.2% active; Wnt/beta-catenin reporter cell assay, activator, plate reader; activation, % at 9.35 µM; AID 743398; in the data active = activation above about 30%, passing the limit was not always enough; inconclusive = no clear call, values can overlap the other calls;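 also: 0% = neutral control wells and 100% = positive control wells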
MITF TRPM1 inh = reduces MITF-dependent TRPM1 promoter luciferase signal | SK-MEL-5 TRPM1 promoter luciferase, 24 h | inhibition, % at 12.5 µM | 330,000 tested, 0.83% active;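 active = mean inhibition across replicates of 60% or more, whatever share of single replicates reaches that level; inconclusive = some that reach 60%, reason not given; inactive = mean inhibition across replicates below 60%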
EBV LMP1 NFkB = Epstein-Barr LMP1 NF-kappaB reporter inhibition; 350,000 tested, 0.69% active; LMP1-induced NF-kappaB luciferase reporter cells, luminescence; inhibition, % at 12.5 µM; in the data active = inhibition above about 41%; inconclusive = no clear call, values can overlap the other calls;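 also: 0% = neutral control wells and 100% = reference inhibitor control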
MITF TRPM1 HTS = increases MITF-driven TRPM1 promoter luciferase signal. SK-MEL-5 TRPM1-promoter luciferase, 24 h; % of positive control, neutral wells = 0. activation, % at 12.5 µM. 300,000 tested, 0.75% active. AID 588334;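 active = mean activation of at least 80% with every replicate also reaching 80%; inconclusive = mean reaches 80% but some replicate falls short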;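 also: 0% = neutral control wells and 100% = parthenolide positive control wells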
esBAF inh = inhibitors of esBAF chromatin remodeling in mouse ES cells; Bmi1-luciferase knock-in reporter, 24 h; 100% = twice the neutral-well signal; reporter increase, % at 12.5 µM; 350,000 tested, 2% active; in the data active = activation above about 40%; inconclusive = no clear call, values can overlap the other calls;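 also: 0% = median of the plate's neutral control wells and 100% = double that signal; a rise in the Bmi1 reporter signal indicates esBAF inhibition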
Starred values were filed as active, the others as inactive.

Screening CC(=O)N=C1SC2CS(=O)(=O)CC2N1c1ccccc1Cl (stereo not given) returned C2C12 statin -2, Wnt bcat act -3, MITF TRPM1 inh -7, EBV LMP1 NFkB 3, MITF TRPM1 HTS 8 and esBAF inh -11.
Clc1ccc(-n2nnnc2Sc2ncnc3sccc23)cc1 was read as C2C12 statin -62, MITF TRPM1 inh 66*, EBV LMP1 NFkB 51* and esBAF inh -16.
Screening COCc1cccc(-c2csc(C(O)c3ccccc3)n2)c1 (stereo not given) returned C2C12 statin 14, Wnt bcat act 8 and esBAF inh 53*.
Screening CCCCC(=O)Nc1ccc2c3c(cccc13)CC2 returned Wnt bcat act 0, MITF TRPM1 inh -13, EBV LMP1 NFkB -6 and MITF TRPM1 HTS 16.
For COc1ccc(OCCCC(=O)Nc2ccc(N3CCOCC3)cc2)cc1 the results were Wnt bcat act 0, MITF TRPM1 inh -1, EBV LMP1 NFkB -12 and MITF TRPM1 HTS 7.
C=CCn1c(SCc2ccc(Cl)cc2)nc2c1c(=O)[nH]c(=O)n2C was read as C2C12 statin 27, MITF TRPM1 inh -24, EBV LMP1 NFkB 6, MITF TRPM1 HTS 24 and esBAF inh -6.
Screening O=C(NNc1nc2ccccc2s1)Nc1ccc(Cl)c(Cl)c1 returned Wnt bcat act -5, MITF TRPM1 inh 12, EBV LMP1 NFkB -3 and MITF TRPM1 HTS -5.
C[C@H]1CN([C@@H](C)CO)C(=O)Cc2cc(NC(=O)Nc3cccc4ccccc34)ccc2O[C@H]1CN(C)Cc1ccc(Oc2ccccc2)cc1 was read as C2C12 statin 22 and esBAF inh -4.
Screening CCc1ccccc1N(C(=O)CNC(=O)c1ccco1)C(C(=O)NC1CCCC1)c1cccnc1 (stereo not given) returned C2C12 statin 0, Wnt bcat act -2, MITF TRPM1 inh -1, EBV LMP1 NFkB -1, MITF TRPM1 HTS 2 and esBAF inh -6.
`Cc1nc(SCC(=O)Nc2nc3ccccc3s2)c(C#N)c(C)c1C` gave Wnt bcat act -30, MITF TRPM1 inh 96*, EBV LMP1 NFkB 84* and MITF TRPM1 HTS -95.
Screening COc1ccccc1-c1nc(-c2ccccn2)no1 returned C2C12 statin -83, Wnt bcat act -8, MITF TRPM1 inh 45, EBV LMP1 NFkB 62*, MITF TRPM1 HTS -46 and esBAF inh -74.
`C[C@@H]1CN([C@H](C)CO)C(=O)c2cc(-c3ccncc3)cnc2O[C@@H]1CN(C)C(=O)C1CCOCC1` gave esBAF inh -6.
Screening CCCc1nnc(NC(=O)CS(=O)(=O)c2ccc(C)cc2)s1 returned C2C12 statin 3, Wnt bcat act -2, MITF TRPM1 inh -3, EBV LMP1 NFkB -3, MITF TRPM1 HTS 5 and esBAF inh -3.
`CCOc1ccc(N/C(C)=C/C(=O)c2ccc3c(c2)OCCO3)cc1` gave Wnt bcat act 47*, MITF TRPM1 inh -58, EBV LMP1 NFkB -38 and MITF TRPM1 HTS 61.
Screening CC1CCN(C(=O)c2cc3c(ccc4ccccc43)o2)CC1 returned Wnt bcat act 33*, MITF TRPM1 inh -24, EBV LMP1 NFkB -4 and MITF TRPM1 HTS 29.
For CC1(C)CC(=O)c2sc(NC(=O)C3COc4ccccc4O3)nc2C1 (stereo not given) the results were C2C12 statin -10, Wnt bcat act 6, MITF TRPM1 inh -33, EBV LMP1 NFkB -18, MITF TRPM1 HTS 32 and esBAF inh 45*.
Screening CN(c1ccccc1)c1ccc(/C=C/[N+](=O)[O-])cc1 returned Wnt bcat act 3, MITF TRPM1 inh 92*, EBV LMP1 NFkB 18 and MITF TRPM1 HTS -91.
`CCN(CC)S(=O)(=O)c1cc(NC(=O)CCNC(=O)c2ccco2)ccc1C` gave C2C12 statin 0, Wnt bcat act -3, MITF TRPM1 inh 0, EBV LMP1 NFkB 1, MITF TRPM1 HTS -2 and esBAF inh -1.
Screening CCN(CC)CCNC(=O)c1ccc(NC(=O)c2cn(-c3ccccc3)nc2-c2cccs2)cc1 returned Wnt bcat act -9, MITF TRPM1 inh 76*, EBV LMP1 NFkB -8 and MITF TRPM1 HTS -75.
For Cc1cc(C(=O)OCC(=O)N2CCc3ccccc32)c(C)o1 the results were C2C12 statin 9, MITF TRPM1 inh -50, EBV LMP1 NFkB -25, MITF TRPM1 HTS 58 and esBAF inh 50*.
O=C(O)COc1c(-c2ccccc2)oc2ccccc2c1=O was read as C2C12 statin 75*, MITF TRPM1 inh -3, EBV LMP1 NFkB -18, MITF TRPM1 HTS 4 and esBAF inh -7.
`C/C(=N\Nc1ccccn1)c1ccc2c(c1)OCO2` gave C2C12 statin -10, Wnt bcat act 10, MITF TRPM1 inh -39, EBV LMP1 NFkB -31, MITF TRPM1 HTS 35 and esBAF inh 61*.
Screening CCOC(=O)c1c(C)c(C(=O)Nc2ccc(N(C)C)cc2)c(C)n1CC returned C2C12 statin -21, Wnt bcat act -3, MITF TRPM1 inh 21, EBV LMP1 NFkB 0, MITF TRPM1 HTS -21 and esBAF inh 47*.
CCCCC(=O)Nc1cccc(-c2nc3ncccc3o2)c1C was read as C2C12 statin -2, Wnt bcat act 3, MITF TRPM1 inh -22, EBV LMP1 NFkB 8, MITF TRPM1 HTS 25 and esBAF inh 7.
O=C(O)COc1ccccc1Cc1ccccc1 was read as Wnt bcat act 0, MITF TRPM1 inh 1, EBV LMP1 NFkB 5, MITF TRPM1 HTS 1 and esBAF inh -6.
`O=C(c1ccc(F)cc1)c1ccc(N2CCCCC2)cc1` gave C2C12 statin 3, Wnt bcat act 40*, MITF TRPM1 inh -95, EBV LMP1 NFkB -4, MITF TRPM1 HTS 103* and esBAF inh 36.
For Cc1ccccc1CS(=O)(=O)c1ncc(Cl)c(C(=O)Nc2ccc(F)cc2)n1 the results were C2C12 statin -48, Wnt bcat act 0, MITF TRPM1 inh 91*, EBV LMP1 NFkB 52*, MITF TRPM1 HTS -91 and esBAF inh -3.
`Cc1c(C(=O)OC2CCCC2)[nH]c2c1C(=O)CC(c1ccco1)C2` (stereo not given) gave C2C12 statin -35, Wnt bcat act -21, MITF TRPM1 inh 25, EBV LMP1 NFkB 6, MITF TRPM1 HTS -24 and esBAF inh -35.
Cc1cccc(Cn2c(O)c(N=NC(=S)Nc3ccccc3F)c3ccccc32)c1 was read as Wnt bcat act -2, MITF TRPM1 inh 29, EBV LMP1 NFkB 39 and MITF TRPM1 HTS -28.
